The list is not random: actives were taken first. Their share in the collection is about 15%.
DT40 TDP1 CPT = qHTS for Inhibitors of human tyrosyl-DNA phosphodiesterase 1 (TDP1): qHTS in cells in presence of CPT; AID 686979, 2013; 420,000 tested, 12% active; chicken DT40 Tdp1-/-;hTDP1 cells + 20 nM CPT, ATP luminescence, 48 h; Potency, µM (highest dose often 46.2 µM), for the others: at the highest dose activity change, negative = growth inhibition, actives largely listed as inhibitors; also: nearly all actives have a fitted effect of over 55% in size
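Cell growth measured by CellTiter-Glo luminescence after a minimum 48 h, 37 C compound exposure with 20 nM CPT in Tdp1-knockout DT40 cells stably expressing hTDP1, seeded 400/well; qHTS titration format.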
RORgamma inh = qHTS for inhibitors of ROR gamma transcriptional activity | Drosophila S2 Gal4-RORgamma UAS-luciferase reporter, 20 h | Potency, µM (titrated, usually from 53.6 µM), without a hit: at the top dose activity change, negative = inhibition, usual class: inhibitors | 310,000 tested, 5.4% active | AID 2551, 2010; also: nearly all actives have a fitted effect of over 60% in size
Target sequence (P51450 whole entry, looked up, the tested form may be a part): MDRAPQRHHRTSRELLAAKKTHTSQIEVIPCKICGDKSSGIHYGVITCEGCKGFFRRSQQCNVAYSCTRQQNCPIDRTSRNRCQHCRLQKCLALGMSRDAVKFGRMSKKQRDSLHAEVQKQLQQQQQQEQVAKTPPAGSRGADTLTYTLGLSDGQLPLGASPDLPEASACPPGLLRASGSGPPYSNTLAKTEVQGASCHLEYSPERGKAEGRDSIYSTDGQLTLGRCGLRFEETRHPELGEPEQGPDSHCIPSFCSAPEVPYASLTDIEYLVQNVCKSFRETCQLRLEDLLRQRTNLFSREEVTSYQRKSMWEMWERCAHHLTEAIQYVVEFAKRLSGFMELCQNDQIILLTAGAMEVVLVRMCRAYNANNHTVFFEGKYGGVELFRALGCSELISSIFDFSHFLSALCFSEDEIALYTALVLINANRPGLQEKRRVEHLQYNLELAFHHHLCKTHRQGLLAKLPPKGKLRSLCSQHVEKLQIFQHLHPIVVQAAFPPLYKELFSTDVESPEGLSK
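Luciferase reporter read in Schneider cells carrying Gal4-RORγ (mouse) and UAS-Photinus luciferase; cells given compound 1 h before 700 uM copper sulfate induction, then incubated 20 h at ambient temperature.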
Gal4-VP16 FLuc = VP16 counterscreen qHTS for inhibitors of ROR gamma transcriptional activity; Potency, µM (doses to about 53.6 µM), for the others: top-dose activity, negative = inhibition, hits mostly inhibitors; Drosophila S2 Gal4-VP16 UAS-luciferase, luminescence, 20 h; 310,000 tested, 3.5% active;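 also: Gal4-VP16 expression switched on by copper sulfate through the metallothionein promoter; nearly all actives have a fitted effect of over 50% in size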
ALOX12 inh = Primary qHTS assay for inhibitors of human arachidonate 12S-lipoxygenase (ALOX12): Round 2. AID 1671190, 2021. purified 12hLO, xylenol orange hydroperoxide absorbance. Polyunsaturated fatty acid lipoxygenase ALOX12 (Homo sapiens), P18054. Potency, µM (top dose mostly 108 µM), for inactives: at the highest dose activity change, negative = inhibition, usual class: inhibitors. 580,000 tested, 1.1% active
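Hydroperoxide product was detected by ferrous iron/xylenol orange as the 573 to 405 nm absorbance ratio. Arachidonic acid at 40 uM (final) was turned over for 30 min at room temperature by 150 nM human 12hLO, pH 7.0 Hepes buffer, after 15 min compound preincubation.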
DT40 TDP1 no CPT = qHTS for Inhibitors of human tyrosyl-DNA phosphodiesterase 1 (TDP1): qHTS in cells in absence of CPT | DT40 Tdp1-/- hTDP1 cells, no CPT, ATP luminescence, 48 h | Potency, µM (titrated, usually from 46.2 µM), without a hit: top-dose activity change, negative = growth inhibition, actives largely listed as inhibitors | 420,000 tested, 15% active | AID 686978, 2013; also: nearly all actives have a fitted effect of over 55% in size
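No-CPT arm: Tdp1-/-;hTDP1 DT40 cells (400/well) plus compounds, incubated ≥48 hr at 37 °C. Readout CellTiter-Glo luminescence.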
ELG1 repair inh = qHTS screen for small molecules that inhibit ELG1-dependent DNA repair in human embryonic kidney (HEK293T) cells expressing luciferase-tagged ELG1. 330,000 tested, 2.3% active. Potency, µM (titrated, usually from 46.1 µM), without a hit: at the top dose activity change, negative = inhibition, actives largely listed as inhibitors. HEK293T ELG1-luciferase reporter, luminescence, 16 h; DNA damage induced by 5-fluorouridine; also: nearly all actives have a fitted effect of over 55% in size
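Luminescence from the luciferase reporter, measured 30 min after ONE-Glo reagent at room temperature, was the read-out. Beforehand, 2,000 cells per well were exposed for 16 hr at 37 °C to 5-fluorouridine together with compound or vehicle.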
* = called active by the depositor; u = inconclusive; x = not tested or not shown; [ ] = remark or other dose. Calls follow the shape of the dose curve; as a rule, active = well fitted curve in the direction sought with a large enough effect; inconclusive = small, poorly fitted or top-dose-only effect, or another doubt; inactive = no such curve, though single readings can be large; an effect the other way counts as inactive or inconclusive. % is scaled to controls: 0 for no effect and ±100 for the full control effect; potency is read from the fitted curve at half-maximal effect.

SMILES	DT40 TDP1 CPT	RORgamma inh	Gal4-VP16 FLuc	ALOX12 inh	DT40 TDP1 no CPT	ELG1 repair inh
CN1c2cc(C(=O)Nc3ccc(Cl)c(Cl)c3)ccc2C(=O)N2CCCCCC21 (centres undefined)	x	x	x	-2.3%	x	x
COc1ccc(-c2nc3ccc(C(=O)NCc4ccccc4)cc3nc2-c2ccc(OC)cc2)cc1	u	x	x	-27.6%	14.6µM*	x
Oc1c(C(Nc2cccc(C(F)(F)F)c2)c2cccnc2)ccc2cccnc12 (centres undefined)	u	2.51µM*	2.82µM*	u	u	-3.5%
CCOc1ccc(CCNC(=O)CN2C(=O)CCSc3ccccc32)cc1	5.4%	-4.0%	-2.1%	10.5%	u	10.9%
COc1ccc(-c2cc(C(F)F)n3ncc(C(=O)N4CCN(C)CC4)c3n2)cc1	-27.8%	21.7%	-5.2%	-13.4%[57.4 µM]	-28.3%	7.31µM*
CCOC(=O)c1cnc2ccc(OCC)cc2c1NCc1ccccc1OC	5.17µM*	12.6µM*	u	u	5.17µM*	u
Cc1ccc(NC(NC(=O)c2ccc(Cl)cc2)C(Cl)(Cl)Cl)cc1 (centres undefined)	x	x	x	38.5%	x	x
Cc1cc(Cl)ccc1C(=O)C1CCCN(C(=O)c2ccoc2)C1 (centres undefined)	u	u	u	-3.5%	14.6µM*	3.7%
Cc1ccc(-n2nc(C)c3c(C)c(CCC(=O)NCc4ccccc4Cl)c(C)nc32)cc1	16.4µM*	x	x	u	u	x
Cc1cccc(C(=O)N2CCc3cc(CNS(=O)(=O)c4ccc(Cl)s4)ccc32)c1	23.1µM*	x	x	u	23.1µM*	x
O=C(NCc1ccco1)c1ccc2c(c1)N(Cc1ccc(Cl)cc1)C(=O)c1ccccc1S2=O (centres undefined)	u	x	x	u	18.4µM*	x
COc1ccc(OC)c(-c2cc3ccc(OC)cc3oc2=O)c1	x	x	x	54.9%	x	x
COC(=O)/C(=C\c1ccc([N+](=O)[O-])o1)NC(=O)c1ccccc1	14.1µM*	u	-0.8%	u	11.2µM*	u
O=[N+]([O-])c1ccc2nc(-[n+]3c(-c4ccccc4)cc(-c4ccccc4)cc3-c3ccccc3)[nH]c2c1	23.1µM*	u	u	x	20.6µM*	23.1µM*
COc1ccc(NC(=O)CNc2cccc(C#N)c2)cc1Cl	-7.2%	11.9%	8.6%	65.2%	-0.1%	11.1%
CCOC(=O)c1nc2ccc(C)cc2c2c1C1CC(c3c(Cl)cccc31)N2C(=O)OCc1ccccc1 (centres undefined)	14.6µM*	x	x	u	18.4µM*	x
CCOC(=O)N1CCC(N(CCN(C)C)C(=S)Nc2cccc(Cl)c2)CC1	u	-38.8%	-16.5%[10 µM]	0.0%	0.8%	-11.3%
COc1cccc(N=C2NC(=O)/C(=C/c3cc([N+](=O)[O-])ccc3O)S2)c1	14.1%	10.9%	-2.5%	u	16.4%	0.7%
Clc1cccc(/C=N/Nc2ccc(Cl)c(Cl)c2)c1	x	x	x	5.62µM*	x	x
CC(C)NC(=O)NC(=O)C(C)Nc1ccc(F)cc1 (centres undefined)	x	x	x	-11.1%	x	x
COc1ccc(O[C@H]2COCCN(C(=O)c3ccc(C(F)(F)F)cc3)C2)cc1	x	x	x	97.2%[176 µM]	x	x
COc1ccccc1NC(=O)CCCCCN1C(=O)c2cccc([N+](=O)[O-])c2C1=O	-12.6%	-0.5%	1.9%	-33.5%	u	-2.0%
COc1ccc([C@H]2[C@H]3C=CC[C@@H](C)[C@@H]3C(=O)N2Cc2ccccc2)cc1Cl	u	14.9%	6.8%	u	16.4µM*	1.1%
CCOC(=O)Cc1csc(NC(=O)c2ccc(N3CCOCC3)cc2[N+](=O)[O-])n1	23.1µM*	x	x	u	u	u
CCn1cc(C(=O)N2CCC(CNC(C)=O)CC2)c2ccccc21	x	x	x	-17.2%	x	x
SMILES	DT40 TDP1 CPT	RORgamma inh	Gal4-VP16 FLuc	ALOX12 inh	DT40 TDP1 no CPT	ELG1 repair inh
COc1cccc(CNC(=O)CCCn2c(=O)c3cccn3c3ccc(F)cc32)c1OC	11.6µM*	x	x	0.0%	8.2µM*	x
CCOc1ccc(-c2csc3ncn(-c4ccc(OC)cc4)c(=O)c23)cc1	u	u	-12.6%	3.1%	16.4µM*	u
Cc1ccc(-c2[nH]ncc2CN2CCN(c3ccc(Cl)cn3)CC2)cc1C	x	x	x	43.5%	x	x
CCCCN(C)S(=O)(=O)c1ccc(NC(=O)Cc2nc(-c3ccccc3)oc2C)cc1	x	x	x	16.5%	x	x
COc1ccccc1NC(=O)C(Sc1ccccc1)c1ccccc1 (centres undefined)	20.6µM*	6.7%	u	-1.3%	u	-15.6%
CN1CCN(C(=S)c2ccc(OCC(=O)Nc3cccc(C(F)(F)F)c3)cc2)CC1	20.6µM*	u	u	-6.7%	9.2µM*	18.4µM*
Cc1cccc(NC(=O)N2CC3CN(C)CC(C2)O3)c1	x	x	x	3.3%	x	x
Cc1ccc2nc(-c3ccncc3)c(NC3CCCCC3)n2c1	23.1µM*	17.2%	-16.2%	-3.8%	u	u
CCOC(=O)c1ccc(NC(=O)Cn2nc(SC)c(S(=O)(=O)c3ccc(Cl)cc3)c2N)cc1	u	x	x	u	20.6µM*	x
CCOc1nc(C#N)nc(N2CCCCC2)n1	20.6µM*	-9.6%	2.5%	0.0%	14.6µM*	u
COCC(=O)N1CCc2nc(C)nc(NCc3cc(C)nn3C)c2CC1	x	x	x	37.6%	x	x
CCCN1CCN(c2nnc(-n3cccc3CNCc3ccc(OC)cc3OC)s2)CC1	x	x	x	86.6%	x	x
CN1C(=O)Cc2cc(S(=O)(=O)CCC(=O)Nc3ccccc3)ccc21	8.2%	x	x	-18.7%	-1.8%	x
CC(C)CC(NC(=O)OCc1ccccc1)C(=O)NC(Cc1ccccc1)C(=O)CCl (centres undefined)	4.61µM*	x	x	-29.8%	2.91µM*	x
COc1ccccc1NC(=O)Nc1nc(-c2cccnc2)nc2ccccc12	x	-0.5%	-6.0%	233.2%	x	x
Fc1cccc2sc(Nc3nc4cc5c(cc4s3)OCO5)nc12	20.6µM*	6.31µM*	7.08µM*	-23.3%	u	u
CCN(CC)S(=O)(=O)c1cc(-c2nnc(Nc3ccc(OC)c(C(N)=O)c3)c3ccccc23)ccc1C	18.4µM*	x	x	-10.5%	u	x

Screens as filed in PubChem.
